Results filed as inconclusive are left out. Calls of active or inactive are those of the source. Calls follow the shape of the full dose curve.
target: Retinoic acid receptor RXR-alpha (Homo sapiens) (UniProt P19793); assay: qHTS assay to identify small molecule agonists of the RXR signaling pathway (AID 1159527); details: HEK293T RXRa-UAS-bla, beta-lactamase ratio, 16 h; series mostly up to 76.8 µM; activation: at the top concentration; also: nearly all actives have a fitted effect of over 35% in size
Sequence (P19793 whole entry, looked up): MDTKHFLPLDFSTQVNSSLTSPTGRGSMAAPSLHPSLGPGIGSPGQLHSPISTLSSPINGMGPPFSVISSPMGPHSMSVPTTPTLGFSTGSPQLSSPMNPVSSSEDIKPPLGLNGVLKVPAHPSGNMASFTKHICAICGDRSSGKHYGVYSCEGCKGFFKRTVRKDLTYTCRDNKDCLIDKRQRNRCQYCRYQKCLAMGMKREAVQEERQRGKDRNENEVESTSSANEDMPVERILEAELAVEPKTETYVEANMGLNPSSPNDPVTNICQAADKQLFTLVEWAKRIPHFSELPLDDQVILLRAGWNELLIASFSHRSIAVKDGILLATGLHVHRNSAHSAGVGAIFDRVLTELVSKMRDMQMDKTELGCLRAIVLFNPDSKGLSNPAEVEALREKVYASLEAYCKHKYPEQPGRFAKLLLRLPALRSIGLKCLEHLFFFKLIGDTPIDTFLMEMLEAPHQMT
Text: U.S. Tox21 Program National Center for Advancing Translational Sciences [NCATS] NIH Chemical Genomics Center [NCGC] U.S. Environmental Protection Agency [EPA] National Institutes of Environmental Health Sciences [NIEHS] National Toxicology Program [NTP] U.S. Food and Drug Administration [FDA] Tox21 Assay Overview: The Retinoid X receptor (RXR), a nuclear hormone receptor expressed in liver, spleen, placenta, epidermis, central nervous system. These receptors are able to form homo and heterodimers with other nuclear receptors and due to this heterodimerizing ability, RXR functions as master regulators producing diverse physiological effects. Three subtypes of RXR exist; alpha, beta and gamma. Retinoid X receptor alpha (RXR-alpha) has potential roles in metabolic signaling pathways, skin alopecia, dermal cysts, cardiac development, insulin sensitization etc. Therefore screening environmental chemicals on RXR-alpha signaling can be used for the studies focused on such therapeutic applications. For quantification of RXR-alpha ligands signaling, GeneBLAzer RXR alpha-UAS-bla HEK 293T (Life Technologies, Carlsbad, CA) cells containing a beta-lactamase reporter-gene under control of Retinoid X receptor-alpha response element were used to screen Tox21 10K library.
Tox21 Assay Protocol Summary: RXR-alpha HEK 293T cells were dispensed at 2,000 cells/6 uL of assay medium containing 2% charcoal-stripped FBS using a Multidrop Combi (ThermoFisher Scientific, Waltham, MA) dispenser. The assay was performed in black wall/clear-bottom 1536-well plates (Greiner Bio-One North America Inc. Monroe, NC). 9-cis retinoic acid was used as a positive control in the agonist mode screen. After the assay plates were incubated at 37 C and 5% CO2 for 5 hr, 23 nL of compounds dissolved in DMSO, positive controls or DMSO only were transferred to the assay plate by a Pintool station (Kalypsys, San Diego, CA). The assay plates were incubated at 37 C and 5% CO2 for 16 hr. One uL of LiveBLAzer B/G FRET substrate (Life Technologies) was added using a Flying Reagent Dispenser (Aurora Discovery, San Diego, CA) and the plates were incubated at room temperature for 2 hr. Fluorescence intensity (405 nm excitation, 460/530 nm emission) was measured using an Envision plate reader (PerkinElmer, Shelton, CT).
% is scaled to controls: 0 for no effect and ±100 for the full control effect; potency is read from the fitted curve at half-maximal effect.

SMILES | activation | Potency
O=C(O)c1ccco1 | 1.22% (inactive) | 
CCCn1cnc2c1c(=O)n(CCCCC(C)=O)c(=O)n2C | 8.87% [at 35.3 µM] (inactive) | 
CCN(CC)CCNC(=O)c1cc(Br)c(N)cc1OC | 10.4% [at 35.3 µM] (inactive) | 
CN(C)c1ccc(/C=C/c2ccc([N+](=O)[O-])cc2)cc1 | -7.68% [at 6.98 µM] (inactive) | 
CC(C)O.CC(C)O.CCOC(=O)/C=C(\C)O.CCOC(=O)/C=C(\C)O.[Ti] | -15.1% (inactive) | 
O=[N+]([O-])c1ccc2[nH]ncc2c1 | -18.3% (inactive) | 
CN1C[C@H]2c3ccccc3Oc3ccc(Cl)cc3[C@@H]2C1 | -12% [at 35.3 µM] (inactive) | 
CCOC(=O)C1=C[C@]2(CC)CCCN3CCc4c(n1c1ccccc41)[C@@H]32 | -11.2% [at 35.3 µM] (inactive) | 
CCC(C)c1cc(C(C)(C)C)c(O)c(C(C)(C)C)c1 (stereo not given) |  | 958 nM (active)
C=C(C)C(=O)OCC | 4.89% (inactive) | 
CCOc1ccc(O)cc1 | 14.1% (inactive) | 
Cc1[nH]c(C)c(Cl)c(=O)c1Cl | 5.66% [at 15.8 µM] (inactive) | 
COc1cc(Cl)c(OC)cc1N | -16.3% (inactive) | 
CCOC(=O)C(=O)CCc1ccccc1 | -0.0365% [at 35.3 µM] (inactive) | 
CCCCc1ncc(/C=C(\Cc2cccs2)C(=O)O)n1Cc1ccc(C(=O)O)cc1 | 5.41% [at 35.3 µM] (inactive) | 
Nc1ccc(N)c2c1C(=O)c1ccccc1C2=O | -11.8% (inactive) | 
CCOc1ccc(N)c([N+](=O)[O-])c1 | -0.401% (inactive) | 
O=C(O)C(S)C(S)C(=O)O (stereo not given) | -17.8% [at 35.3 µM] (inactive) | 
O=C(Nc1ccccc1)c1ccccc1O | -16.3% (inactive) | 
CN1CCN(C(c2ccccc2)c2ccccc2)CC1 | -4.4% [at 35.3 µM] (inactive) | 

SMILES | activation | Potency
COc1ccnc(CS(=O)c2nc3ccc(OC(F)F)cc3[nH]2)c1OC (stereo not given) | -8.17% [at 35.3 µM] (inactive) | 
C=CCOc1ccccc1OCC(O)CNC(C)C (stereo not given) | 6.78% [at 35.3 µM] (inactive) | 
O=C1OC(CN2CCOCC2)CN1/N=C/c1ccc([N+](=O)[O-])o1 (stereo not given) | -18.2% [at 35.3 µM] (inactive) | 
CCCC(=O)Nc1ccc(O)c(C(C)=O)c1 | -0.601% [at 35.3 µM] (inactive) | 
COCCCN1CCC(NC(=O)c2cc(Cl)c(N)c3c2OCC3)CC1 | 13.5% [at 35.3 µM] (inactive) | 
CN1Cc2cc(C(=O)N3CCC(C4CCNCC4)CC3)ccc2NC(CC(=O)O)C1=O (stereo not given) | 4.8% [at 35.3 µM] (inactive) | 
Nc1ccccc1S(=O)(=O)c1ccccc1 | 3.46% (inactive) | 
CCCCC1=NC2(CCCC2)C(=O)N1Cc1ccc(-c2ccccc2-c2nn[nH]n2)cc1 | 2.22% [at 35.3 µM] (inactive) | 
Cc1ccc(N=Nc2c(O)c(C(=O)O)cc3ccccc23)c(S(=O)(=O)O)c1 | 13.8% [at 35.3 µM] (inactive) | 
c1cc(CCCc2ccncc2)ccn1 | -3.71% (inactive) | 
CCCCC(CC)COC(=O)CCCCCCCCC(=O)OCC(CC)CCCC (stereo not given) | 4.23% (inactive) | 
O=C1CCC(=O)O1 | -1.25% (inactive) | 
CCCCO | -11.9% (inactive) | 
CC1=CCCC(C)(C)C12CCC(C)O2 (stereo not given) | -6.09% (inactive) | 
O=[N+]([O-])c1ccc(NCCO)c(OCCO)c1 | -15.5% (inactive) | 
CC1=CC[C@H](C(C)C)C=C1 | -12.1% (inactive) | 
C#CCN(C)CCCOc1ccc(Cl)cc1Cl | -21.8% [at 35.3 µM] (inactive) | 
Cc1ccc(C(C)OC(=O)C2(C)CCC(C(=O)O)C2(C)C)cc1 (stereo not given) | 0.487% [at 35.3 µM] (inactive) | 
O=C(O)CC(=O)C(=O)O | 11.5% (inactive) | 
CCCCCCCC/C=C\CCCCCCCC(=O)OCC | 5.4% (inactive) | 

Source: PubChem BioAssay (Tox21)
